Molecules are shown by their SMILES. The panel holds about 83,000 compounds, 20% with a hit somewhere; the sample as a whole holds those more often.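 In brief: 96-well plates, 48 h treatment, single concentration, percent growth endpoint.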 Active and inactive are the calls of the source. Rule for the calls: active = growth percent below 10; inactive = the rest.

In this test the test system is LOX IMVI melanoma. Kind of test: NCI-60 one-dose screen, 48 h (100 = growth as untreated, 0 = no growth, -100 = all killed). Particulars: 10 µM.
Regarding `CCOC(=O)[C@@H]1[C@H](c2ccccc2)[C@H]([N+](=O)[O-])[C@H](c2cn(-c3ccccc3)nc2C)N1Cc1ccccc1`, the growth was 65.6% (inactive). For `O=S(=O)(NC1c2ccccc2Oc2ccccc21)c1cc(Cl)ccc1Cl` the value was 96.1% (inactive). Turning to `O=C(O)CCCCSCCCCC(=O)O`, the growth was 109% (inactive). On to `c1ccc(CC(NCCNC(Cc2ccccc2)c2ccccc2)c2ccccc2)cc1` (stereo not given), for which the growth is -87.9% (active).

Regarding `COc1ccc(-c2nsc3c2NC(=O)CC3c2cccc(Cl)c2)cc1` (stereo not given), the growth was 43.7% (inactive). Regarding `Oc1ccc(/C=N\Nc2ccccn2)c(O)c1`, the growth is -6.3% (active). On to `O=c1ccc2nc(-c3ccccc3)nn(-c3ccccc3)c-2c1`, for which the growth was -51.9% (active). For `COc1ccc2nc(C)cc(Nc3ccc(Cl)cc3)c2c1` the value was 105% (inactive); for `COc1c(-c2c3sc(=O)[nH]c3nc3c2c(=O)[nH]n3C(C)C)cc2c(c1OC)OCO2`, 92.3% (inactive). For `COc1ccc(NC(=O)CCn2cnc3c(cc(-c4ccccc4)n3-c3ccccc3)c2=O)cc1` the value was 66.4% (inactive); for `COc1ccc(-c2nnc(COc3ccc(NC(=O)Nc4cccc(C(F)(F)F)c4)cc3F)o2)cc1`, 8.23% (active); for `COc1ccc(/C=C2\SC(=S)N(CCCN3CCOCC3)C2=O)c(OC)c1`, 97.8% (inactive). With `COc1cc2nc(Sc3sc(N)nc3C)n(-c3ccc(Oc4ccccc4)cc3)c(=O)c2cc1OC`, the growth was 78.3% (inactive). In the case of `Cc1ccc2oc(=O)cc(/C(=C3/C=CC=N3)c3ccc[nH]3)c2c1`, the growth was 0.877% (active).

Take `Nc1ccccc1NC(=O)CCCCCCC(=O)Nc1ccc2c(c1)/C(=C/c1ccc[nH]1)C(=O)N2`: the growth is 43.9% (inactive).

(Values after PubChem BioAssay (NCI).)
